In PubChem BioAssay AID1211 (NMMLSC, 2008):
Activity calls are given as the source filed them. How the calls were made is not given here.

Target: Estrogen receptor (Homo sapiens) (UniProt P03372)
Test: ERalpha ligand binders by competition, primary screen, cell-based, Cos7 ERalpha-GFP, flow cytometry (AID 1211);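 further: 0% = DMSO vehicle wells and 100% = no E2-Alexa633 signal left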
Conditions: fluorescent ligand competition, stronger effect = higher value

Sequence of Estrogen receptor (Homo sapiens) (P03372 whole entry, looked up): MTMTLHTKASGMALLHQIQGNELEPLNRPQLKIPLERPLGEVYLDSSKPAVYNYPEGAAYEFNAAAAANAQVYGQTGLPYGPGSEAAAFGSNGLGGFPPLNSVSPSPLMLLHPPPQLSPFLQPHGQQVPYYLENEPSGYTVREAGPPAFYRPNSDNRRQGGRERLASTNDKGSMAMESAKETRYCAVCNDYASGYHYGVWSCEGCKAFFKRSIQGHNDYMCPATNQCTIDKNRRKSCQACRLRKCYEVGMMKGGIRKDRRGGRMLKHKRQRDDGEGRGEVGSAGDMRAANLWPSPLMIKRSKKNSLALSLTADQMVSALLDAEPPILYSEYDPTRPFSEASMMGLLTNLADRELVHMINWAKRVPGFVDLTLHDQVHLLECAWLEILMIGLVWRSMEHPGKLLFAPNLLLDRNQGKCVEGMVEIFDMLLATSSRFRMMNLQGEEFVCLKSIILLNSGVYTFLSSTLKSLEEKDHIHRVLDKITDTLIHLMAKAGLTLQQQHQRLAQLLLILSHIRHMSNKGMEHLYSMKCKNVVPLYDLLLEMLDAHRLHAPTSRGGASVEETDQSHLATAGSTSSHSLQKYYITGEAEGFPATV

Structure (SMILES)	inhibition of ligand binding (at 10 µM)	inhibition of ligand binding (binding inhibition, at 0.1 µM) [%]
CCOc1ccccc1N1CSC2=C(C#N)C(c3c(OC)ccc4ccccc34)CC(=O)N2C1 (stereo unspecified)	19% (inactive)	17
Cc1cc(O)ccc1C1(c2ccc(O)cc2C)OC(=O)c2ccccc21	28% (inactive)	64
C[C@]12CC[C@@H]3c4ccc(O[C@@H]5O[C@H](C(=O)O)[C@@H](O)[C@H](O)[C@H]5O)cc4CC[C@H]3[C@@H]1C[C@@H](O)[C@@H]2O	72% (active)	40
Cc1nnc(NC(=O)CSc2nc3c(c(=O)n2CCc2ccccc2)SC(C)C3)s1 (stereo unspecified)	23% (inactive)	61
O=c1cc(O)c2c(=O)n(-c3ccccc3)c3c(c2o1)CCCCCC3	31% (inactive)	1
COC(=O)c1cnn2c(C(F)(F)F)cc(-c3ccco3)nc12	0% (inactive)	32
Cn1c(C(=O)Nc2ccc3c(c2)OCO3)cc2c(=O)n(C)c3ccccc3c21	26% (inactive)	15
COc1ccc(OC)c(NC(=O)CSc2nc3ccccc3c3nc4ccccc4n23)c1	26% (inactive)	60
Clc1ccc(Sc2cc(N3CCOCC3)nc(-c3ccccc3)n2)cc1	41% (inactive)	25
Cc1ccc(-c2csc(NC(=O)c3ccno3)n2)cc1	60% (inactive)	29
Cc1ccc(C2=Nc3ccccc3N=C(c3ccco3)C2)c(O)c1	2% (inactive)	26
CC(=O)OC1CC(C)(C)N(OC(=O)c2ccc(N)cc2)C(C)(C)C1	6% (inactive)	7
CCn1c(SCC(=O)c2ccc(O)c(O)c2)nnc1-c1ccccc1OC	54% (inactive)	16
CCc1ccc(Nc2cc(C(=O)NCCCN3CCOCC3)c3ccccc3n2)cc1	25% (inactive)	32
O=C(Nc1ccccc1N1CCOCC1)c1cc(-c2ccco2)nc2ccccc12	15% (inactive)	22
NC(=O)c1ccsc1NC(=O)COC(=O)Cc1ccsc1	37% (inactive)	29
CCc1oc2ccccc2c1C(=O)c1cc(Br)c(O)c(Br)c1	0% (inactive)	20
CCOC(=O)Cc1cc(=O)n2[nH]c(-c3ccc(C)cc3)cc2n1	0% (inactive)	25
CC1(C)CC(=O)C2=C(C1)OC(c1ccc(O)cc1)C(C#N)=C2N (stereo unspecified)	34% (inactive)	5
c1ccc(OCc2nnc3sc(C4COc5ccccc5O4)nn23)cc1 (stereo unspecified)	0% (inactive)	5
COc1ccc2c(c1)c(=O)oc1cc(OCC(=O)NC3CCCCC3)ccc12	60% (inactive)	60
COc1cc(NC(=O)COc2ccc(-n3cnnn3)cc2)c(OC)cc1Cl	58% (inactive)	41
CCc1ccc2[nH]c(=O)c(CN(Cc3ccc4c(c3)OCO4)C(=O)c3ccco3)cc2c1	0% (inactive)	62
